From publication PMC5540273 (PLoS ONE, 2017)

These compounds were tested on FRK. Details: concentration: 1 μM, replicates: in singlicate; n = 1.
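Also: KINOMEscan kinase panel screen.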

| SMILES | %Inh [%] |
| --- | --- |
| Cn1cc(-c2[nH]c3cc(NC(=O)[C@H](N)C4CCCCC4)cc4c3c2C=NNC4=O)cn1 | 0 |
| O=C(Nc1ccccc1F)NC1CCN(c2ccnc(Nc3ccc(F)cc3)n2)CC1 [GSK1379800] | 0 |
| Cc1ccc(F)c(C(=O)Nc2cccc(-c3nn4ccccc4c3-c3ccnc(Nc4cccc(F)c4)n3)c2)c1F [GSK361061] | 86 |
| O=C(O)C(F)(F)F.O=C(O)C(F)(F)F.O=c1[nH]ccc2nc(N[C@@H]3CCCNC3)nc(Nc3ccc(S(=O)(=O)N4CCOCC4)cc3)c12 [GSK2177277] | 39 |
| CN1CCN(CCCNc2nccc(-c3c(-c4ccc(F)cc4)nn4cc(C(F)(F)F)ccc34)n2)CC1 [GW621581] | 5 |
| CSc1cccc2c(-c3ccncn3)c(-c3ccc(F)cc3)nn12 [GW514786] | 9 |
| O=C(Nc1cccc(-c2nn3ccccc3c2-c2ccnc(Nc3cccc(C(F)(F)F)c3)n2)c1)c1c(F)cccc1F [GSK292658] | 72 |
| COc1ccc(Nc2nccc(N3CCC(NC(=O)Nc4cccc(OC)c4)C3)n2)cc1 (stereo not drawn) [GSK1379742] | 8 |
| Cc1cccc(NC(=O)Nc2ccc(Oc3ncnc4ccn(C)c34)cc2)c1 | 10 |
| O=C(NC1CCN(c2ccnc(Nc3ccc(F)cc3)n2)C1)c1cc2ccccc2s1 (stereo not drawn) [GSK1379716] | 18 |
| O=c1[nH]cc(-c2ccc(N3CCOCC3)cc2)c2sc(-c3cn[nH]c3)cc12 [GSK2276055] | 0 |
| Nc1ncc(-c2cccnc2)c2scc(-c3ccc4c(c3)CCN4C(=O)Cc3ccccc3)c12 [GSK683281] | 6 |
